# Compounds with a hit are over-represented: about 10% of the library has one in this group of screens.
# HEK293 tox: HEK 293 cell cytotoxicity; HEK 293 viability, ATP luminescence (CellTiter-Glo), 48-72 h; Potency, µM (titrated, usually from 115 µM), usual class: inhibitors; 94,000 compounds, 6.6% hits; also: nearly all actives have a fitted effect of over 60% in size
#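 Cytotoxicity was scored by loss of ATP-coupled luminescence (CellTiter-Glo) in HEK 293 cells. Compound treatment ran 48 or 72 hr at 37 degree Celsius, 5% CO2, 95% humidity.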
# hNpr1 antagonist: human Npr1 receptor antagonism; P16066; HEK293 hNpr1 GloSensor cGMP, ANP-stimulated luminescence; Potency, µM (doses to about 46.3 µM), most hits filed as inhibitors; 76,000 compounds, 1.6% hits; calls by dose curve; also: nearly all actives have a fitted effect of over 60% in size
#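 Compound pre-incubated 30 min at room temperature on GloSensor-loaded HEK293 cells stably carrying hNpr1 and the pGS-40F cGMP biosensor. Stimulation uses hNppA at 0.1 nM final; luminescence is taken at baseline and 20 min post-agonist.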
# Luciferase inh: Photinus pyralis luciferase inhibition; P08659; 76,000 compounds, 2.5% hits; Potency, µM (highest dose often 115 µM), hits mostly inhibitors; purified P. pyralis luciferase, luminescence, biochemical; AID 1347043; also: nearly all actives have a fitted effect of over 65% in size
# Target sequence (P08659 whole entry, looked up): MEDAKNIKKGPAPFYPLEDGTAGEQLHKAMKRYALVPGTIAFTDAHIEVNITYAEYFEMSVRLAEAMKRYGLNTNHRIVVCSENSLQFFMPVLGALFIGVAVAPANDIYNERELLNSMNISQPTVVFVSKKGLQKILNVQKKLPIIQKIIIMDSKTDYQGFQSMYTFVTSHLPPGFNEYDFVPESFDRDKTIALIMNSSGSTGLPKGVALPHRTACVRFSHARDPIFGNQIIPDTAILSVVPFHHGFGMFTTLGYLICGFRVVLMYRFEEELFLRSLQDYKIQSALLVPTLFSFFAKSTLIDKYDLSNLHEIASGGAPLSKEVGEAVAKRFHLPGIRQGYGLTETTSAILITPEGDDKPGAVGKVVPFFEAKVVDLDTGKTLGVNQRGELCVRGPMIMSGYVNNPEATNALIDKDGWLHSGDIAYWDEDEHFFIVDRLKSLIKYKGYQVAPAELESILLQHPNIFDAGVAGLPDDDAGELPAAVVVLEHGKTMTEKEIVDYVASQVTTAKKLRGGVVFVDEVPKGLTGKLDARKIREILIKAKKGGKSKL
#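 Luminescence read by CCD imager after adding enzyme (10nM final) to wells holding compound, titrated in qHTS. Substrates 10uM each D-luciferin and ATP; buffer 50mM Tris acetate pH 7.5, 10mM Mg acetate, Tween-20, BSA.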
# GPT2 inh: blocks human glutamate pyruvate transaminase 2 | Q8TD30 | Recombinant GPT2, coupled pyruvate oxidase/HRP Amplex Red fluorescence | Potency, µM (top dose mostly 57.7 µM), hits mostly inhibitors | 100,000 compounds, 0.25% hits; also: nearly all actives have a fitted effect of over 60% in size
#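 Fluorescence read-out: pyruvate from GPT2 turnover coupled to pyruvate oxidase, HRP and Amplex Red (0.2mM ThPP, 0.2U/mL PO and HRP, 50uM Amplex final). Substrates 250uM a-KG, 2mM L-alanine; enzyme 10ng/uL; 30 min RT.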
# NIH3T3 tox: kills NIH 3T3 cells; NIH 3T3 viability, CellTiter-Glo ATP luminescence, 48-72 h; Potency, µM (highest dose often 96.7 µM), hits mostly inhibitors; 94,000 compounds, 4.3% hits; AID 1345082; also: nearly all actives have a fitted effect of over 55% in size
#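 Luminescent ATP readout (CellTiter-Glo, 10 min RT) after 48 or 72 hr compound exposure of NIH 3T3 cells seeded at 400 cells/well in 1536-well format; quantitative HTS.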
# NPR1 antag cnf: hNpr1 antagonism, confirmation assay; shares compounds with hNpr1 antagonist; HEK293 hNpr1 cGMP GloSensor luminescence, ANP-stimulated; Potency, µM (top dose mostly 57.6 µM), actives largely listed as inhibitors; 1,400 compounds, 76% hits; AID 1347044; calls by dose curve; also: nearly all actives have a fitted effect of over 70% in size
# Npr2 selectivity: hNpr2 antagonism, selectivity versus Npr1; HEK293 hNpr2 GloSensor cGMP luminescence, CNP-stimulated; Potency, µM (series often up to 57.6 µM), actives largely listed as inhibitors; 1,400 compounds, 67% hits; AID 1347046; shares compounds with hNpr1 antagonist; calls by dose curve; also: nearly all actives have a fitted effect of over 70% in size
# FLuc inh counter: inhibits firefly luciferase, false Npr1 antagonist flag | shares compounds with hNpr1 antagonist | purified FLuc enzyme, luminescence, Km substrate | 1,400 compounds, 0.7% hits | AID 1347047 | Potency, µM (titrated, usually from 57.6 µM), hits mostly inhibitors; also: series mostly up to about 58 µM
# GloSensor ctrl: control cell line activity, Npr1 antagonist counter-screen; shares compounds with hNpr1 antagonist; HEK293 GloSensor cGMP, SNP-stimulated, luminescence; Potency, µM (top dose mostly 57.6 µM), usual class: inhibitors; 1,400 compounds, 69% hits; AID 1347051; calls by dose curve; also: nearly all actives have a fitted effect of over 70% in size
# Numbers stand for hits; - = inactive; ? = inconclusive; . = no result shown. Unless noted, calls follow the shape of the dose curve; as a rule, active = well fitted curve in the direction sought with a large enough effect; inconclusive = small, poorly fitted or top-dose-only effect, or another doubt; inactive = no such curve, though single readings can be large; an effect the other way counts as inactive or inconclusive.
SMILES,HEK293 tox,hNpr1 antagonist,Luciferase inh,GPT2 inh,NIH3T3 tox,NPR1 antag cnf,Npr2 selectivity,FLuc inh counter,GloSensor ctrl
O=C(NCc1ccccc1)c1cnc2n1CCN(Cc1ccc3c(c1)CCO3)CC2,?,-,-,-,-,.,.,.,.
COC(=O)CNC(=O)c1cc(-c2cc(Cl)cc(Cl)c2)c2cccn2n1,?,.,.,-,?,.,.,.,.
O=C(NCCc1ccccc1)c1cn2cc(-c3cccc(C(F)(F)F)c3)sc2n1,?,.,.,-,-,.,.,.,.
CCc1ccc(CNC(=O)c2cc3n(n2)CC(c2ccc4c(c2)OCO4)OC3)cc1 (stereo unspecified),?,-,-,?,?,?,-,-,?
COc1ccc(-c2nc(C)nc3c2CN(C(=O)C2CCCC2)CC3)cc1,-,.,.,-,?,.,.,.,.
FC(F)(F)c1ccc(N2C3CCC2CN(Cc2cccc(-c4cccnc4)c2)C3)cc1,?,.,.,-,-,7.7µM,9.7µM,-,6.1µM
Cc1nn2c(c1-c1ccccc1-c1ccccc1)N(C(=O)Cc1ccc3c(c1)OCO3)CCC2,?,-,-,?,?,.,.,.,.
COc1ccc(-n2nc(C)c([C@H]3C=C[C@@H](OC(=O)N[C@H](C)c4ccccc4)C3)c2C)cc1,14µM,11µM,-,-,?,9.9µM,13µM,-,8.9µM
CCC(c1cccs1)N1C(=O)[C@H]2CN(S(=O)(=O)c3ccccc3C)C[C@H]2C1=O (stereo partly specified),?,-,-,-,-,.,.,.,.
COc1ccc(-n2nc(C)c([C@@H]3C=C[C@@H](NS(=O)(=O)c4cccs4)C3)c2C)cc1,?,?,-,-,?,?,?,-,35µM
CCOC(=O)c1ccc(NC(=O)Cn2c(N(C)Cc3ccccc3)nc(C)cc2=O)cc1,40µM,14µM,-,-,?,22µM,22µM,-,22µM
COc1ccc(CN2C=C(C(=O)OCc3noc(-c4ccc(C)cc4)n3)C(C)=NS2(=O)=O)cc1,-,10µM,-,-,?,15µM,14µM,-,12µM
COc1cc2nc(Cl)nc(N3CC4CCC(C3)N4CC(F)(F)F)c2cc1OC,-,.,.,-,?,.,.,.,.
Cc1ccccc1OCc1nc(C2CN(C(=O)c3cc(F)ccc3F)C2)no1,?,-,-,-,-,.,.,.,.
COc1ccc(-c2nccn3cc(C(=O)NCc4ccc(OC)c(OC)c4)nc23)cc1,?,13µM,-,-,-,19µM,15µM,-,-
CC1=C(C(=O)OC(C)C)C(c2ccccc2Cl)N2C(CC(=O)N3CCOCC3)=CSC2=N1 (stereo unspecified),?,14µM,-,-,-,?,?,-,?
O=C(c1cccc2[nH]ccc12)N1CCC2(CC1)N=C(c1ccc(Cl)cc1)NO2,?,11µM,-,-,?,19µM,22µM,-,17µM
CC(C)c1noc(-c2cn(C3CCN(C(=O)c4ccc(F)cc4Cl)C3)nn2)n1 (stereo unspecified),?,?,-,-,?,15µM,15µM,-,14µM
Cc1cnccc1CN(C)C(=O)c1cc(COc2ccc(-n3cncn3)cc2)on1,?,7.1µM,-,-,?,5.4µM,9.7µM,-,5.4µM
Cc1cc(CN(C)c2cc(C3CC(N)C3)nc(N)n2)no1 (stereo unspecified),-,-,-,-,-,.,.,.,.
O=C1Cc2c(-c3ccccc3Oc3ccccc3)n[nH]c2CN1CCc1ccncc1,?,-,-,-,?,.,.,.,.
O=C(c1ccncc1)N1C2CCC1CN(c1ccc(C(F)(F)F)cc1)C2,?,.,.,-,?,24µM,22µM,-,22µM
